According to PubChem BioAssay AID1159580 (chemical genetic matrix, 2015):
The campaign covered roughly 5,500 compounds. About 2,000 (36%) were called active. Not shown: some 18% with an inconclusive outcome. Rule as the data show it: active = normalized growth mostly below about 0.91 (no sharp cut-off); inconclusive = no clear call, values can overlap the other calls; inactive = mostly above about 0.92. Some of the results follow.

Assay: chemical genetic growth profiling, strain panel (AID 1159580);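 also: tested at 20 µM; growth read once vehicle control cultures reached saturation at 30 °C; 1 = growth at the plate median or of vehicle wells; lower values mean less growth of the strain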
Conditions: growth OD
[1] = S. cerevisiae deletion strains, locus YDL101C, strain DUN1, hits give low values
[2] = S. cerevisiae deletion strains, locus YHR030C, strain SLT2, hits give low values

Measured: normalized growth

Cc1onc(NC(=O)NC(=O)c2c(F)cccc2Cl)c1Br
inactive: S. cerevisiae deletion strains, locus YAL013W, strain DEP1, hits give low values 1 | S. cerevisiae deletion strains, locus YBR229C, strain ROT2, hits give low values 0.996 | S. cerevisiae deletion strains, locus YCL061C, strain MRC1, hits give low values 1.03 | [1] 1.04 | S. cerevisiae deletion strains, locus YDR150W, strain NUM1, hits give low values 1.01 | S. cerevisiae deletion strains, locus YEL061C, strain CIN8, hits give low values 0.973 | S. cerevisiae deletion strains, locus YGR078C, strain PAC10, hits give low values 1.01 | [2] 0.96 | S. cerevisiae deletion strains, locus YHR087W, strain rtc3, hits give low values 0.971 | S. cerevisiae deletion strains, locus YJR043C, strain POL32, hits give low values 1.01 | S. cerevisiae deletion strains, locus YJR075W, strain HOC1, hits give low values 1.01 | S. cerevisiae deletion strains, locus YLR039C, strain RIC1, hits give low values 1 | S. cerevisiae deletion strains, locus YLR058C, strain SHM2 (second series), hits give low values 1 | S. cerevisiae deletion strains, locus YLR085C, strain ARP6, hits give low values 0.986 | S. cerevisiae deletion strains, locus YLR262C, strain YPT6, hits give low values 0.988 | S. cerevisiae deletion strains, locus YML094W, strain GIM5, hits give low values 0.973 | S. cerevisiae deletion strains, locus YMR219W, strain ESC1, hits give low values 0.998 | S. cerevisiae deletion strains, locus YMR263W, strain SAP30, hits give low values 1.01 | S. cerevisiae deletion strains, locus YNL153C, strain GIM3, hits give low values 1.02 | S. cerevisiae deletion strains, locus YNL298W, strain CLA4 (second series), hits give low values 1.01 | S. cerevisiae deletion strains, locus YNL322C, strain KRE1, hits give low values 1 | S. cerevisiae deletion strains, locus YNR030W, strain Alg12, hits give low values 0.981 | S. cerevisiae deletion strains, locus YOL006C, strain TOP1, hits give low values 1 | S. cerevisiae deletion strains, locus YPL055C, strain LGE1, hits give low values 0.964 | S. cerevisiae deletion strains, locus YPL241C, strain CIN2, hits give low values 1 | S. cerevisiae deletion strains, locus YPR135W, strain CTF4, hits give low values 0.977 | S. cerevisiae strains, strain wild type, hits give low values 1

OC(CNCc1ccc(Cl)cc1)CO/N=C\C1=C(Cl)c2cc(Cl)ccc2OC1 (stereo not drawn)
inactive: S. cerevisiae deletion strains, locus YAR019C, strain CDC15, hits give low values 0.962 | S. cerevisiae deletion strains, locus YBL105C, strain PKC1, hits give low values 0.981 | S. cerevisiae deletion strains, locus YBR135W, strain CKS1, hits give low values 0.981 | S. cerevisiae deletion strains, locus YBR136W, strain MEC1, hits give low values 0.957 | S. cerevisiae deletion strains, locus YBR160W, strain CDC28, hits give low values 0.988 | S. cerevisiae deletion strains, locus YDL017W, strain CDC7, hits give low values 0.986 | S. cerevisiae deletion strains, locus YDL028C, strain MPS1, hits give low values 0.975 | [1] 0.987 | S. cerevisiae deletion strains, locus YDL108W, strain KIN28, hits give low values 0.967 | S. cerevisiae deletion strains, locus YDL132W, strain cdc53, hits give low values 0.979 | S. cerevisiae deletion strains, locus YDL214C, strain PRR2, hits give low values 0.925 | S. cerevisiae deletion strains, locus YDR052C, strain DBF4, hits give low values 0.989 | S. cerevisiae deletion strains, locus YDR054C, strain cdc34, hits give low values 0.98 | S. cerevisiae deletion strains, locus YDR226W, strain ADK1, hits give low values 0.97 | S. cerevisiae deletion strains, locus YDR477W, strain SNF1, hits give low values 0.974 | S. cerevisiae deletion strains, locus YER123W, strain YCK3, hits give low values 0.867 | S. cerevisiae deletion strains, locus YER133W, strain GLC7, hits give low values 0.933 | S. cerevisiae deletion strains, locus YFL009W, strain cdc4, hits give low values 0.976 | S. cerevisiae deletion strains, locus YFL029C, strain CAK1, hits give low values 0.963 | S. cerevisiae deletion strains, locus YFR003C, strain YPI1, hits give low values 0.981 | S. cerevisiae deletion strains, locus YFR019W, strain FAB1, hits give low values 0.921 | S. cerevisiae deletion strains, locus YFR028C, strain CDC14, hits give low values 0.96 | S. cerevisiae deletion strains, locus YGR040W, strain KSS1, hits give low values 0.97 | S. cerevisiae deletion strains, locus YGR052W, strain FMP48, hits give low values 1 | S. cerevisiae deletion strains, locus YGR092W, strain DBF2, hits give low values 0.928 | [2] 0.871 | S. cerevisiae deletion strains, locus YHR079C, strain IRE1, hits give low values 0.931 | S. cerevisiae deletion strains, locus YHR082C, strain KSP1, hits give low values 0.966 | S. cerevisiae deletion strains, locus YHR205W, strain SCH9, hits give low values 0.949 | S. cerevisiae deletion strains, locus YIL147C, strain SLN1, hits give low values 0.969 | S. cerevisiae deletion strains, locus YJL095W, strain BCK1, hits give low values 0.915 | S. cerevisiae deletion strains, locus YJL128C, strain PBS2, hits give low values 0.933 | S. cerevisiae deletion strains, locus YJL157C, strain FAR1, hits give low values 0.971 | S. cerevisiae deletion strains, locus YJR016C, strain ILV3, hits give low values 0.991 | S. cerevisiae deletion strains, locus YJR066W, strain TOR1 (second series), hits give low values 1 | S. cerevisiae deletion strains, locus YJR066W, strain TOR1, hits give low values 0.944 | S. cerevisiae deletion strains, locus YKL048C, strain ELM1, hits give low values 0.931 | S. cerevisiae deletion strains, locus YKL067W, strain YNK1, hits give low values 0.937 | S. cerevisiae deletion strains, locus YKL101W, strain HSL1, hits give low values 0.923 | S. cerevisiae deletion strains, locus YKL193C, strain SDS22, hits give low values 0.981 | S. cerevisiae deletion strains, locus YKL203C, strain TOR2, hits give low values 0.983 | S. cerevisiae deletion strains, locus YLR113W, strain HOG1, hits give low values 0.87 | S. cerevisiae deletion strains, locus YLR133W, strain CKI1, hits give low values 0.96 | S. cerevisiae deletion strains, locus YLR403W, strain SFP1, hits give low values 0.996 | S. cerevisiae deletion strains, locus YML070W, strain DAK1, hits give low values 0.924 | S. cerevisiae deletion strains, locus YMR001C, strain CDC5, hits give low values 0.985 | S. cerevisiae deletion strains, locus YMR205C, strain PFK2 (second series), hits give low values 0.949 | S. cerevisiae deletion strains, locus YMR277W, strain FCP1, hits give low values 0.981 | S. cerevisiae deletion strains, locus YNL006W, strain LST8, hits give low values 0.99 | S. cerevisiae deletion strains, locus YNL020C, strain ARK1, hits give low values 0.963 | S. cerevisiae deletion strains, locus YNL161W, strain CBK1, hits give low values 0.983 | S. cerevisiae deletion strains, locus YNL183C, strain NPR1, hits give low values 0.932 | S. cerevisiae deletion strains, locus YNL207W, strain RIO2, hits give low values 0.97 | S. cerevisiae deletion strains, locus YNL222W, strain SSU72, hits give low values 0.979 | S. cerevisiae deletion strains, locus YNL307C, strain MCK1 (second series), hits give low values 0.934 | S. cerevisiae deletion strains, locus YOL078W, strain AVO1, hits give low values 0.984 | S. cerevisiae deletion strains, locus YOL136C, strain PFK27, hits give low values 0.921 | S. cerevisiae deletion strains, locus YOR061W, strain CKA2, hits give low values 0.969 | S. cerevisiae deletion strains, locus YOR119C, strain RIO1, hits give low values 0.957 | S. cerevisiae deletion strains, locus YOR231W, strain MKK1, hits give low values 0.918 | S. cerevisiae deletion strains, locus YOR329C, strain SCD5, hits give low values 0.977 | S. cerevisiae deletion strains, locus YPL031C, strain PHO85, hits give low values 0.975 | S. cerevisiae deletion strains, locus YPL153C, strain RAD53, hits give low values 0.984 | S. cerevisiae deletion strains, locus YPL204W, strain HRR25, hits give low values 0.994 | S. cerevisiae deletion strains, locus YPL209C, strain IPL1, hits give low values 0.981 | S. cerevisiae deletion strains, locus YPL256C, strain CLN2, hits give low values 0.864 | S. cerevisiae deletion strains, locus YPR025C, strain CCL1, hits give low values 0.981 | S. cerevisiae deletion strains, locus YPR106W, strain ISR1, hits give low values 0.963 | S. cerevisiae deletion strains, locus YPR111W, strain DBF20, hits give low values 0.962 | S. cerevisiae deletion strains, strain NNK1, hits give low values 0.959 | S. cerevisiae deletion strains, strain TSCII, hits give low values 0.979
